# Results published in PubChem BioAssay AID1851 (National Center for Advancing Translational Sciences (NCATS), 2009).
# Hit rate of the full screen: of about 16,000 compounds, about 5,100 (32%) were called active. Roughly 25% stayed inconclusive and do not appear here. Calls come from the whole dose curve; as a rule, active = well fitted curve in the direction sought with a large enough effect; inconclusive = small, poorly fitted or top-dose-only effect, or effect the other way; inactive = no such curve, though single readings can be large or run the other way. The list shows a part of the results. Square brackets hold non-standard residues; d marks the D form. Peptide text beside a SMILES is read from it. * marks the point of attachment. Cbz = O=C(OCc1ccccc1)*
# Target: Cytochrome P450 3A4 (Homo sapiens) (UniProt P08684)
# Sequence (P08684 whole entry, looked up): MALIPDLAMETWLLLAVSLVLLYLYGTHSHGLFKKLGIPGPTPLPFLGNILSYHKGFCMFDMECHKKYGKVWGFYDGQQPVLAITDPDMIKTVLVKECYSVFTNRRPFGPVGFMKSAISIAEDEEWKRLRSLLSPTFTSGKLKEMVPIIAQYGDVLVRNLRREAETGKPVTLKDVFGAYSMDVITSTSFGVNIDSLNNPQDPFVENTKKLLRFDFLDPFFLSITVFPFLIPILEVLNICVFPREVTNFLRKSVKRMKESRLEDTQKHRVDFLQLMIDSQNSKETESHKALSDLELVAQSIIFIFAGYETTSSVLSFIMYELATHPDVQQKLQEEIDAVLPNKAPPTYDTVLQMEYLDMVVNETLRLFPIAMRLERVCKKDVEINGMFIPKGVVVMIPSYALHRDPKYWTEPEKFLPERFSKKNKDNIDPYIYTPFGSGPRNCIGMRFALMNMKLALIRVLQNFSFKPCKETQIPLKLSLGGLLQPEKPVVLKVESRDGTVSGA
# Test: Cytochrome panel assay with activity outcomes
# Details: recombinant CYP, pro-luciferin dealkylation, luminescence, p450-cyp3a4; series mostly up to 57.1 µM; activity, negative = inhibition: at the top concentration
# % is set by controls: 0 for no effect and ±100 for the full control effect.
SMILES,"activity, negative = inhibition",AC50
COc1cc2ccc(=O)oc2cc1O,-6.97% [at 25.6 µM] (inactive),–
O=C(O)C[C@H](S)C(=O)O,-4.75% [at 11.4 µM] (inactive),–
CC(=O)N1CCC2(CCCN(c3ccccn3)C2)CC1,-26.5% (inactive),–
CCOC(=O)c1cn(-c2nc(-c3ccc(Cl)cc3)cs2)c2c(F)c(N3CC(C)OC(C)C3)c(F)cc2c1=O (stereo unspecified),-1.76% (inactive),–
Cc1ccc(C(c2nnnn2C2CCCC2)N2CCN3CCCC3C2)cc1 (stereo unspecified),–,14.1 µM (active)
Cc1ccc2cc(CCNC(=O)c3ccc(Br)o3)c(=O)[nH]c2c1,–,14.1 µM (active)
N[C@@H](Cn1cc(F)c(=O)[nH]c1=O)C(=O)O,-26.2% (inactive),–
N#CCCn1c(=O)c(-c2cccc(C#N)c2)nc2cnc(Oc3ccccc3)nc21,-12.2% (inactive),–
COc1ccc(N2C(=O)CSC2c2cccc(F)c2)c(OC)c1 (stereo unspecified),–,12.6 µM (active)
Cc1c(O)c(=O)n(-c2ccccc2)n1C,-20.9% [at 25.6 µM] (inactive),–
O=C(O)/C(=C\c1ccccc1)c1ccccc1,-6.04% [at 11.4 µM] (inactive),–
CN[C@@H]1NC(=O)c2ccccc2N1Cc1ccc(F)cc1,-12.4% [at 11.4 µM] (inactive),–
COc1cccc(-c2nc(NCc3cccnc3)c3ccccc3n2)c1,–,2 µM (active)
Cn1cccc1/C=N/NC(=O)c1sc2ccccc2c1Cl,–,8.91 µM (active)
Cc1cc(C)cc(N(CC(=O)NCCSc2ccccn2)S(=O)(=O)c2ccccc2)c1,–,3.98 µM (active)
O=C(/C=C/c1cccc([N+](=O)[O-])c1)NCCN1CCOCC1,-20.8% (inactive),–
CCNc1ncc2nc(-c3cccs3)c(=O)n(Cc3cccs3)c2n1,–,6.31 µM (active)
O=Nc1c(O)n(Cc2ccc(Cl)cc2)c2ccccc12,–,17.8 µM (active)
Cc1cc(NC(=O)CCN2C(=O)C3C4CCC(C4)C3C2=O)c(C)cc1Br (stereo unspecified),–,7.94 µM (active)
COc1ccccc1-c1nnc(NC(C)=O)s1,-18.1% (inactive),–
C=CC(=O)NC(C)(C)Cc1ccccc1,–,15.8 µM (active)
CCN1C(=O)CC(N2CCN(CC(=O)NC(C)C)CC2)C1=O (stereo unspecified),1.59% (inactive),–
COc1cccc(/C=N/NC(=O)C(=O)NCc2cccnc2)c1,-8.44% [at 2.29 µM] (inactive),–

SMILES,"activity, negative = inhibition",AC50
O=C(O)c1cccc(SSc2cccc(C(=O)O)c2)c1,-11.9% [at 11.4 µM] (inactive),–
COc1ccc(CCNc2nc(-c3cccnc3)cs2)cc1OC,–,3.16 µM (active)
CC(C)[C@H](NC(=O)OCc1ccccc1)C(=O)N[C@H](C=O)Cc1ccccc1 (Cbz-Val-Phe-aldehyde),–,6.31 µM (active)
COc1cc(/C=N/NC(=O)c2cccc([N+](=O)[O-])c2)ccc1OCc1ccc(C)cc1,–,1.41 µM (active)
Cc1c(Cl)c([N+](=O)[O-])nn1Cc1ccc(C(=O)N/N=C\c2cccc(Br)c2)o1,–,3.98 µM (active)
Clc1ccc([C@H](Cn2ccnc2)OCc2csc3c(Cl)cccc23)c(Cl)c1,–,0.794 µM (active)
Cc1cc(NC(=O)C2CCCCC2)nc2c1c(=O)oc1ccccc12,-4.81% [at 2.29 µM] (inactive),–
C[C@@H](c1ccccc1)N1C(=O)[C@H]2[C@H]3[C@H](O)[C@H](O)C/C(=N/OC[C@@H](O)COCc4ccco4)[C@@H]3CC[C@@H]2C1=O,–,3.16 µM (active)
CN(CCc1ccccn1)c1ccc2c(c1)Cc1ccccc1-2,–,2.51 µM (active)
COc1c(O)cc2c(c1O)[C@@H]1O[C@@H](CO)[C@@H](O)[C@@H](O)[C@@H]1OC2=O,-6.12% [at 25.6 µM] (inactive),–
O=S(=O)(NCc1cccnc1)c1ccc(Cl)nc1,5.89% [at 2.29 µM] (inactive),–
Cc1ccc2c(c1)N(CC(=O)NCc1cccs1)C(=O)C(C)O2 (stereo unspecified),-21.8% [at 2.29 µM] (inactive),–
Cc1ccc(N2C(=O)CC(c3ccsc3)C3=C2CC(C)(C)CC3=O)cc1 (stereo unspecified),–,2.24 µM (active)
CC(=O)Nc1ccc(NC(=O)C/C(C)=N/NC(=O)C(=O)N2CCCC2)cc1,-6.22% (inactive),–
Cc1ccc(S(=O)(=O)N2CCOCC2)cc1NC(=O)COC(=O)CCC(=O)c1cccs1,–,11.2 µM (active)
N#C/C(=C\c1ccc(O)c(O)c1)C(=O)Nc1ccccc1,–,15.8 µM (active)
CSCC[C@H](C=O)NC(=O)[C@H](CC(C)C)NC(=O)[C@H](CC(C)C)NC(C)=O (Ac-Leu-Leu-[dM]-aldehyde),-15.9% (inactive),–
CCCCSCc1nc2nc(Cl)c(Cl)nc2[nH]1,-27.9% [at 11.4 µM] (inactive),–
O=C(c1csnn1)N1CCC2(CC1)CCN(c1ccccn1)CC2,–,inactive
CC1(C)Cc2c(sc3nc(-c4ccccc4)n(N)c(=O)c23)CO1,-13.6% (inactive),–
CCCCOC(=O)NS(=O)(=O)c1sc(CC(C)C)cc1-c1ccc(Cn2c(CC)nc3c(C)cc(C)nc32)cc1,–,3.16 µM (active)
Nc1ncnc2c1cnn2-c1ccccc1,-17.9% (inactive),–
COc1ccc(Sc2nc3ccccc3n3c(C(F)(F)F)nnc23)cc1,-0.72% [at 11.4 µM] (inactive),–
